# Assay results taken from PubChem BioAssay (NCATS).
# Results filed as inconclusive are left out. Entries that show only a call come without a potency. The source made the active and inactive calls. Calls follow the shape of the dose curve; as a rule, active = well fitted inhibition curve with a large enough effect; inconclusive = small, poorly fitted or top-dose-only effect; inactive = no such curve, though single readings can be large or run the other way.
# Target: Cytochrome P450 3A7 (Homo sapiens) (UniProt P24462)
# Assay: Cytochrome P450 family 3 subfamily A member 7 (CYP3A7) small molecule antagonists: luciferase biochemical qHTS assay (AID 1963596); also: nearly all actives have a fitted effect of over 40% in size
# Settings: P450-Glo CYP3A7 enzyme luminescence, 1 h; series mostly up to 57.4 µM
# In short: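 Enzyme-substrate mix + cpd (DMSO), 10 min RT; + NADPH regen system, 1 h RT; + luciferin detection reagent, 20 min RT; luminescence read. Proluciferin substrate, P450-Glo format, 1536-well qHTS.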
# Potency is read from the fitted curve at half-maximal effect.
# Chain of Cytochrome P450 3A7 (Homo sapiens) (P24462 whole entry, looked up): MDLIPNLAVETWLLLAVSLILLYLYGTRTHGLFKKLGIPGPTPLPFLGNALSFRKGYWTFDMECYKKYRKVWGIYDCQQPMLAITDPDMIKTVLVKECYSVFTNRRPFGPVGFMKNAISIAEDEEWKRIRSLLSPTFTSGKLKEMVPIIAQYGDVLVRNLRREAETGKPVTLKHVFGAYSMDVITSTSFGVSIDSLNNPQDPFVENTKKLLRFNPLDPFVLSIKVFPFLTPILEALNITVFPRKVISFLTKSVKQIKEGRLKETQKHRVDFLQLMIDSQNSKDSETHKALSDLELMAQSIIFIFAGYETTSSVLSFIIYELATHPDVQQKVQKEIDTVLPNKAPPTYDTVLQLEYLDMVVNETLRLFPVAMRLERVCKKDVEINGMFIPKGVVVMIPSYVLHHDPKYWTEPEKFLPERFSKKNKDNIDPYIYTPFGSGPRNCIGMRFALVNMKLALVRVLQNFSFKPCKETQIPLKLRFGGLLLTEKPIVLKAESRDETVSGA
row,Structure (SMILES),Potency
1,C=C(C)Cn1c(SCC(=O)c2cccs2)nc2sc3c(c2c1=O)CCCC3,inactive
2,N#C/C(=C/c1ccccc1Cl)c1nc2ccccc2c(=O)[nH]1,inactive
3,CN[C@@H]1[C@@H](O)[C@@H](O[C@@H]2[C@@H](O)[C@H](O[C@H]3O[C@H]([C@@H](C)NC)CC[C@H]3N)[C@@H](N)C[C@H]2N)OC[C@]1(C)O,inactive
4,CCCC(=O)O,inactive
5,CC(=O)Nc1nc2c(Oc3cc(-c4ccc(C(F)(F)F)cc4)ncn3)cccc2s1,26.8 µM (active)
6,CC12CCC(C[N+](C)(CCC[N+](C)(C)C)C1)C2(C)C (stereo not given),inactive
7,CCOc1ccc(NC(=S)N2CCC(C(O)(c3ccccc3)c3ccccc3)CC2)cc1,inactive
8,CCCCCCCCCC(=O)O,inactive
9,CCN(CC)C(=O)c1cccnc1,inactive
10,CCOc1ccc(-c2nn3ncccc3c2-c2ccc(S(C)(=O)=O)cc2)cc1,inactive
11,C[C@@H]1CN(Cc2ccccc2)C[C@H]1c1nc2c(cnn2C2CCOCC2)c(=O)[nH]1,inactive
12,C[C@H](CCCC(C)(C)O)[C@H]1CC[C@H]2[C@@H]3CC=C4C[C@@H](O)CC[C@]4(C)[C@H]3CC[C@]12C,inactive
13,CC(CCC(=O)O)C1CC[C@H]2C3[C@H](O)C[C@@H]4C[C@H](O)CCC4(C)[C@H]3C[C@H](O)C12C (stereo not given in full),inactive
14,CCCCCCCC(=O)O,inactive
15,COc1ccc(-c2nc3n(n2)C(c2ccc(OC)c(OC)c2)C(C(=O)Nc2cccnc2)=C(C)N3)cc1 (stereo not given),inactive
16,CC1(C)Oc2ncnc(N)c2N=C1c1ccc(C23CCC(CC(=O)O)(CC2)CC3)cc1,inactive
17,Fc1ccc(-c2nc(-c3c(F)cccc3F)[nH]c2-c2ccncc2)cc1,inactive
18,O=C(O)c1ccc(Cc2c(-c3cccc(-c4ccccc4)c3)[nH]n(-c3nc(C(=O)O)cs3)c2=O)cc1,inactive
19,Nc1ccn(C2O[C@H](CO)[C@@H](O)[C@@H]2O)c(=O)n1 (stereo not given in full),inactive
20,Nc1nccs1,inactive

row,Structure (SMILES),Potency
1,Cc1ccc(C)c(NC(=O)Cn2cc(C(=O)c3ccco3)c3ccccc32)c1,inactive
2,COc1cc(C(=O)NC(=S)Nc2cccc(NC(=O)c3ccccc3)c2)cc(OC)c1OC,inactive
3,Cc1ccc(-c2nnc(Nc3ccccc3)c3ccccc23)cc1S(=O)(=O)NCc1nc2ccccc2[nH]1,inactive
4,NC(=O)c1cccc2cn(-c3ccc(C4CCCNC4)cc3)nc12 (stereo not given),inactive
5,COc1ccccc1Nc1nc(-c2ccccc2F)nc2ccccc12,inactive
6,N#Cc1cc(C2=Nc3ccc(Br)cc3NC(=O)C2)ccn1,inactive
7,N[C@H](CO)C(=O)O,inactive
8,C=CCNc1nc(NCC=C)nc(N2CCN(C(c3ccc(F)cc3)c3ccc(F)cc3)CC2)n1,inactive
9,Cc1ccccc1NC(=O)Nc1ccc(CN2C(=O)N([C@@H](CC(C)C)C(=O)N[C@@H](CC(=O)O)c3ccccc3)C(=O)C2(C)C)cc1,inactive
10,COC(=O)C(CN)c1c[nH]c2ccc(OC)cc12 (stereo not given),inactive
11,CCc1cnc(N2CCC(c3nc(COc4ccc(-n5cnnn5)cc4)cs3)CC2)nc1,inactive
12,Cc1ccc(C)c(Nc2nc3nonc3nc2Nc2cccc(C)c2C)c1,inactive
13,COc1ccc(-n2[nH]c(=O)c3[nH]c4cc(Cl)ccc4c(=O)c3c2=O)c(C)c1,inactive
14,O=C(Nc1cccc(C2=NCCN2)c1)Nc1cccc(C2=NCCN2)c1,inactive
15,CCC1(O)CC2c3cc(OC)c(OC)cc3CCN2CC1CC(C)C (stereo not given),inactive
16,Cc1ccc(C(=O)c2cn(CC(=O)Nc3ccc4c(c3)OCCO4)c3nc(C)ccc3c2=O)cc1,inactive
17,CC(C)=CCC/C(C)=C/CC/C(C)=C/CC/C=C(\C)CC/C=C(\C)CCC=C(C)C,inactive
18,COc1cccc(C(=O)NC(c2ccc(Cl)cc2)c2cc(Cl)c3cccnc3c2O)c1 (stereo not given),inactive
19,O=C1CSc2ccccc2N1Cc1cccc(C(F)(F)F)c1,inactive
20,CC(NC(=O)CCc1nc2ccccc2c(=O)[nH]1)c1ccccc1 (stereo not given),inactive
